About 13,000 (27%) of roughly 48,000 compounds showed an effect of 50% or more. Some of the results follow.
Test system: Wolbachia pipientis
Test: Anti-Wolbachia Cell-Based Screen
Format: functional
Parameters: scale not given: in the data most compounds retested in dose-response had high values
Settings: 5 µM

SMILES | Percent Effect [%]
Cn1ccc(C(=O)N2C[C@@H]3OCCN(c4ncccn4)[C@@H]3C2)n1.O=C(O)C(F)(F)F | 98.93
CNc1nc(CNC(=O)Nc2cccc(COCCOC(C)C)c2)cs1 | -6.236
Cc1cccc(-c2nccn2-c2cccc(CC(=O)O)c2)n1 | -5.138
O=C(c1cc(F)cc(F)c1)N1CCC(O)(C(F)(F)F)CC1 | 87.26
CCCN(CC(F)F)C(=O)CCc1c(C)nc2cc(O)nn2c1C | 131.4
Cc1noc([C@@H]2C[C@H]3OCC[C@H]3N(CC3CCCC3)C2)n1.O=C(O)C(F)(F)F | -10.41
COc1ncc(-c2cc(NC3CCCC3)nc3[nH]ccc23)c(OC)n1 | 5.51
Cc1ccoc1C(=O)NCCOc1ccc(C(F)(F)F)cn1 | -4.463
Cc1ccc(C(=O)NCCNC(=O)N(C)C(C)c2ccccn2)cc1 (stereo not drawn) | -4.194
CCC(CC)C(O)CNC(=O)Nc1cccc(-c2nccn2C)c1 (stereo not drawn) | 17.02
CC(C)CC(C)NCc1cccnc1N1CCOCC1 (stereo not drawn) | 1.673
CC(=O)c1ccc(OCC(=O)NS(=O)(=O)c2ccc(Cl)s2)cc1 | 1.494
Cn1cncc1-c1nnc([C@H]2CCN(CC(C)(C)C)C2)o1 | -4.073
Cn1cccc1C(=O)N1CCC(O)(CN2CCc3ccccc3C2)C1 (stereo not drawn) | 119.3
CN(C)C(C(=O)N1CC(c2ccccn2)C1)c1cccc(F)c1 (stereo not drawn) | 0.3934
O=C(O)C(F)(F)F.O=C([C@H]1C[C@@H]2CCN(C3CCOCC3)C[C@@H]2O1)N1CCOCC1 | -5.423
CN1CCN(C(=O)c2cnn(-c3ccccc3Cl)c2)CC1 | 84.01
O=S(=O)(Cc1ccccc1CN1CCOCC(O)C1)c1ccccc1 (stereo not drawn) | -4.778
CN(C)c1cc(C(=O)N2CCN(c3cnccn3)CC2)ccn1 | -5.802
CCNC(=O)N1CCC(Cc2cccc(C(N)=O)c2)C1 (stereo not drawn) | 4.026
CC1N(CC2CC2)C(=O)COC12CCN(C(=O)c1cnccn1)CC2 (stereo not drawn) | -1.759
CCNC(=O)CNC(=O)Nc1cccc(Cl)c1SC(F)F | -15.46
CS(=O)(=O)NCCCSCc1cccc2cccnc12 | -10.2
OC1CCN(Cc2c(-c3ccco3)[nH]c3ncccc23)CC1 | 97.96
CCN1CCC(CNC(=O)c2cc(Cl)c[nH]2)CC1 | 93.05

SMILES | Percent Effect [%]
COc1ncnc(N(C)C)c1NC(=O)Cc1c[nH]c2ccc(F)cc12 | -15.56
CCc1nc(CNCC2CCCN2c2cccnn2)no1 (stereo not drawn) | 94.84
CC(C)C(C(=O)N1CCC(Nc2cccnn2)CC1)n1cncn1 (stereo not drawn) | 1.287
Cc1cc(C)c2nc(C)c(C(=O)N3CCC(N4CCCC4)CC3)cc2c1 | 84.44
Cc1cc(C)c2nc(CN3CCOC(CCO)C3)cc(O)c2c1 (stereo not drawn) | -3.808
Cl.c1nc(CCC2CCCN2)cc(N2CCCOCC2)n1 (stereo not drawn) | -10.48
COCCn1ccc2cc(C(=O)N3CCN(S(C)(=O)=O)CC3)ccc21 | 125.8
COCc1nn(C)c2c1CN(Cc1cnn(C)c1)CC2.O=C(O)C(F)(F)F | -20.95
COCCCNc1nc(CNC(=O)C2CCC2)cc(-c2ccco2)n1 | 103.2
Cc1noc([C@@]23CCO[C@@H]2CCN(C(=O)c2cc(C)[nH]c2C)C3)n1 | 12.25
CC(=O)Nc1nc(C2CCN(C(=O)c3ccncc3)CC2)cs1 | 108.8
CC(C(=O)N(Cc1ccc(F)cc1)CC(F)(F)F)S(C)(=O)=O (stereo not drawn) | 19.96
c1coc(-c2nc3c(c(N4CCCN5CCC[C@H]5C4)n2)CCNCC3)c1 | -2.635
Cc1noc([C@@]23CCO[C@@H]2CCN(C(=O)c2cc(C)c(C)s2)C3)n1 | 6.303
Cc1ccc(CC(=O)N2CCCC(c3cc(C)[nH]n3)C2)cn1 (stereo not drawn) | -0.4689
O=C(O)C(F)(F)F.O=C(O)C(F)(F)F.c1cc(CN2Cc3nccn3CC(Cn3cncn3)C2)ccn1 (stereo not drawn) | 106.6
Cc1ccc(CNC(=O)Cc2c(C)nc3c(c2C)c(=O)[nH]n3C)cc1 | 114.9
CN(CC(=O)N1CC(C)(C)[C@@](C)(O)C1)Cc1ccncc1 | -6.458
C[C@@H]1CN(c2cc(N3CCC(O)CC3)ncn2)C[C@@]1(O)C1CC1 | -16.8
Cc1ccc(NC(=O)c2cccc(N(C)C)c2)nc1 | -7.622
N#CC1COCCN1S(=O)(=O)c1ccc2ccccc2c1 (stereo not drawn) | -7.007
COc1cc(-c2nccn2CCn2cccn2)cc2c1OCO2 | -19.98
Cc1nccc(CN2CC[C@@]3(CCCN3Cc3ccccc3)[C@@H](O)C2)n1 | 93.51
NC(=O)c1cc2c(nc1-c1ccc3c(c1)OCCO3)CCC2 | -8.871
Cc1cccc(NC(=O)NCCCn2nc3ccccn3c2=O)c1C | -5.568

SMILES | Percent Effect [%]
O=C(c1nc(Cc2c[nH]c3ccccc23)no1)N1CCCCC1 | 107.9
COCCN(C)C(=O)c1cc2c(s1)CCN2C(=O)C1CC1 | 113.8
O=C(NC[C@H]1OC[C@@H](NC2COC2)[C@@H]1O)c1cccs1 | 4.392
COc1ccc2c(c1)CCCN(C(C)C(=O)NC(C)C)C2 (stereo not drawn) | -4.844
O=C(Nc1cc(Cl)ccc1N1CCCCC1)c1ccccn1 | -5.482
CCN1CCC(NC(=O)CN2CCc3c(nc(C4CC4)n3C)C2)CC1 | -1.72
Cc1ncnc2c1CCN(C(=O)c1ccsc1)CC2 | -12.52
Cc1noc([C@]23COC[C@H]2CN(S(=O)(=O)N(C)C)C3)n1 | -12.17
Cc1nc(O)cc(CN2C[C@H](NC(=O)C3CCC3)[C@@H](C3CC3)C2)n1 | -31.53
Cc1ccnc(NC(=O)c2[nH]nc(C(C)C)c2Br)c1 | 97.23
CNS(=O)(=O)c1ccccc1N1CCN(C(=O)C(C)C)CC1 | -15.34
Cn1cc(N2CC3(COCCN(Cc4ccsc4)C3)OCC2=O)cn1.O=C(O)C(F)(F)F (stereo not drawn) | -6.124
Cc1nc(CN2CCCC2c2c(C)nn(C)c2Cl)no1 (stereo not drawn) | -6.071
N#CCCN(c1ccc(F)cc1)S(=O)(=O)CC1CCCCO1 (stereo not drawn) | -8.338
CC(C)N1CC(C(=O)N2CCN(CCn3cccc3)CC2)CC1=O (stereo not drawn) | 11.86
COc1ncccc1CN1CCC2(CC1)CN(c1ccccn1)CCO2.O=C(O)C(F)(F)F.O=C(O)C(F)(F)F.O=C(O)C(F)(F)F | 8.158
CC(=O)N1CCC(Nc2cc(F)ccc2OCC2CCCO2)CC1 (stereo not drawn) | 103.1
CC(Cc1cnccn1)NC(=O)c1cccc(CC2CCNCC2)c1 (stereo not drawn) | -6.406
CN(C)CCOc1ccccc1N1CCN(C(=O)c2ccoc2)CC1 | -4.916
O=C(NCC1(O)CCOC1)c1ccccc1Cl (stereo not drawn) | -4.323
COC(=O)NCC(=O)NCC(C)(C)c1cccc(Br)c1 | -15.07
CCN1CC(C(=O)N2CC(Oc3ccccc3Cl)C2)CC1=O (stereo not drawn) | -26.5
Cn1c(Cn2ccnc2)nnc1C1CCN(C(=O)C2(C)CC2)CC1 | 6.343

From ChEMBL document CHEMBL3988442, “University of Dundee, Small-Polar-MMV Screening Library” (2021)
